The structures appear in SMILES notation. Compounds without any hit were thinned out: in the full panel of roughly 79,000, 15% have a hit. Unmarked numbers belong to inactive results. Active and inactive are the calls of the source. Rule as the data show it: active = growth inhibition above about 70%; inactive = the rest.

Test [1] can be described thus: NCI Yeast Anticancer Drug Screen. Data for the rad50 strain (AID 155).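 Also: 0% = growth of vehicle-only cultures of the same strain.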 The following applies: S. cerevisiae rad50 strain growth inhibition, stronger effect = higher value. Put shortly:
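Compounds were tested on a yeast strain with an engineered DNA damage repair alteration; the reported value is growth inhibition normalised to vehicle treatment.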

Test [2] in a line: NCI Yeast Anticancer Drug Screen. Data for the mec2-1 strain (AID 157). Conditions: S. cerevisiae mec2-1 strain, stronger effect = higher value. Put shortly:
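mec2-1 yeast strain, carrying an alteration in DNA damage repair or cell cycle control, was exposed to compounds; growth inhibition was measured relative to vehicle-treated controls.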

The nature of test [3]: NCI Yeast Anticancer Drug Screen. Data for the sgs1 mgt1 strain (AID 161).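 Also: 0% = growth of cultures given vehicle only.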 Conditions: S. cerevisiae sgs1 mgt1 strain, stronger effect = higher value. Put shortly:
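This yeast growth screen uses a strain with defined DNA-repair lesions; compound-treated growth is compared with vehicle-treated growth.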

Test [4] can be described thus: NCI Yeast Anticancer Drug Screen. Data for the cln2 rad14 strain (AID 165).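 Also: 0% = growth equal to vehicle treated cultures.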 Conditions: S. cerevisiae cln2 rad14 strain, stronger effect = higher value. Put shortly:
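Yeast carrying cln2 and rad14 alterations (cell cycle control and DNA damage repair) were exposed to compounds. Growth inhibition was measured against vehicle-treated controls.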

Test [5] in a line: NCI Yeast Anticancer Drug Screen. Data for the bub3 strain (AID 167). Conditions: S. cerevisiae bub3 mutant strain, stronger effect = higher value. Put shortly: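 Growth of a checkpoint-deficient yeast mutant is measured after compound exposure. Values represent inhibition relative to vehicle.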
A short description of test [6]: NCI Yeast Anticancer Drug Screen. Data for the mlh1 rad18 strain (AID 175). The following applies: S. cerevisiae mlh1 rad18 strain growth inhibition, stronger effect = higher value. Put shortly: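 Growth inhibition of the yeast strain was measured after compound exposure and expressed relative to vehicle-treated controls. The strain carries defined defects in DNA damage repair.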

The mark [7] stands for this setting: at 5.0 µM (retest, dose inferred, filed as 0.5).
Where [8] appears, read: at 50.0 µM (retest, dose inferred, filed as 5.0).

As to `O=C(c1ccccc1)C1CCCN(CCc2ccccc2)C1` (stereo not given), the growth inhibition in test [1] (setting [7]) is 54%; in test [1] (setting [8]), 64%; in test [1] (at 50.0 µM), 57.3%; in test [2] (setting [7]), 31%; in test [2] (setting [8]), 70% (active); in test [2] (at 50.0 µM), 55.7%. Besides, the growth inhibition in test [3] (setting [7]) was 54%; in test [3] (setting [8]) it was 63%; in test [3] (at 50.0 µM), 73.3% (active); in test [4] (setting [7]) it was 48%; in test [4] (setting [8]), 62%; in test [4] (at 50.0 µM) it was 82% (active). The growth inhibition in test [5] (setting [7]) was 43%; in test [5] (setting [8]) it was 56%; in test [5] (at 50.0 µM), 84.2% (active); in test [6] (setting [7]), 56%; in test [6] (setting [8]) it was 67%; in test [6] (at 50.0 µM), 67.7%.
With `CC(C)COP(=O)(O)OCC(C)C.[Al]`, the growth inhibition in test [1] (setting [7]) was -2%; in test [1] (setting [8]), -11%; in test [1] (at 50.0 µM) it was 3.45%; in test [2] (setting [7]), -4%; in test [2] (setting [8]), -9%; in test [2] (at 50.0 µM), 16.6%. Further, the growth inhibition in test [3] (setting [7]) is -5%; in test [3] (setting [8]), -4%; in test [3] (at 50.0 µM) it was 3.05%; in test [4] (setting [7]), -1%; in test [4] (setting [8]), 3%; in test [4] (at 50.0 µM), -12.1%. For the same compound, the growth inhibition in test [5] (setting [7]) is 1%; in test [5] (setting [8]), 31%; in test [5] (at 50.0 µM) it was -0.75%; in test [6] (setting [7]), -2%; in test [6] (setting [8]), -10%; in test [6] (at 50.0 µM), 18.2%.
`O=C(CCl)c1ccc(O)cc1`: the growth inhibition was 16% in test [1] (setting [7]); 96% (active) in test [1] (setting [8]); 91.5% (active) in test [1] (at 50.0 µM); 21% in test [2] (setting [7]); 98% (active) in test [2] (setting [8]); 98.2% (active) in test [2] (at 50.0 µM). In addition, the growth inhibition was 31% in test [3] (setting [7]); 97% (active) in test [3] (setting [8]); 97.3% (active) in test [3] (at 50.0 µM); 7% in test [4] (setting [7]); 97% (active) in test [4] (setting [8]); 89.2% (active) in test [4] (at 50.0 µM). The growth inhibition in test [5] (setting [7]) was 20%; in test [5] (setting [8]), 98% (active); in test [5] (at 50.0 µM) it was 96% (active); in test [6] (setting [7]), 22%; in test [6] (setting [8]), 98% (active); in test [6] (at 50.0 µM), 97.8% (active).
As to `CC1=CC2OC3CC4OC(=O)/C=C/C=C/C(=O)OCCC(C)C(O)C(=O)OCC2(CC1O)C4(C)C31CO1` (stereo not given), the growth inhibition is 96% (active) in test [1] (setting [7]); 98% (active) in test [1] (setting [8]); 92.3% (active) in test [1] (at 50.0 µM); 96% (active) in test [2] (setting [7]); 98% (active) in test [2] (setting [8]); 93.1% (active) in test [2] (at 50.0 µM). Besides, the growth inhibition in test [3] (setting [7]) was 98% (active); in test [3] (setting [8]), 99% (active); in test [3] (at 50.0 µM) it was 93.2% (active); in test [4] (setting [7]), 97% (active); in test [4] (setting [8]) it was 98% (active); in test [4] (at 50.0 µM) it was 91.7% (active). For the same compound, the growth inhibition in test [5] (setting [7]) is 96% (active); in test [5] (setting [8]), 98% (active); in test [5] (at 50.0 µM), 91.7% (active); in test [6] (setting [7]), 96% (active); in test [6] (setting [8]), 97% (active); in test [6] (at 50.0 µM), 91.5% (active).
For `CCCNC(=O)Nc1ccc2c(c1)Cc1cc(N(CCCl)CCCl)ccc1-2`, the growth inhibition in test [1] (setting [7]) was 2%; in test [1] (setting [8]) it was 32%; in test [1] (at 50.0 µM) it was 39.1%; in test [2] (setting [7]), 0%; in test [2] (setting [8]), 16%; in test [2] (at 50.0 µM), 23.1%. In addition, the growth inhibition in test [3] (setting [7]) is -4%; in test [3] (setting [8]), 73% (active); in test [3] (at 50.0 µM), 37.3%; in test [4] (setting [7]), 3%; in test [4] (setting [8]), -1%; in test [4] (at 50.0 µM) it was 24.9%. Further, the growth inhibition was 6% in test [5] (setting [7]); 86% (active) in test [5] (setting [8]); 76.5% (active) in test [5] (at 50.0 µM); 3% in test [6] (setting [7]); 52% in test [6] (setting [8]); 31.2% in test [6] (at 50.0 µM).
For `ClCCN(CCCl)c1ccc(CNCCCNCc2ccc(N(CCCl)CCCl)cc2)cc1`, the growth inhibition is -1% in test [1] (setting [7]); 57% in test [1] (setting [8]); 94.7% (active) in test [1] (at 50.0 µM); -13% in test [2] (setting [7]); 7% in test [2] (setting [8]); 49% in test [2] (at 50.0 µM). Also, the growth inhibition is -12% in test [3] (setting [7]); 41% in test [3] (setting [8]); 99.1% (active) in test [3] (at 50.0 µM); -2% in test [4] (setting [7]); 37% in test [4] (setting [8]); 14.8% in test [4] (at 50.0 µM). Moreover, the growth inhibition in test [5] (setting [7]) is -3%; in test [5] (setting [8]), 38%; in test [5] (at 50.0 µM) it was 43%; in test [6] (setting [7]), 4%; in test [6] (setting [8]), 98% (active); in test [6] (at 50.0 µM), 99.2% (active).
As for `S=P(Nc1ccccc1)(Nc1ccccc1)Oc1ccccc1`, the growth inhibition in test [1] (setting [7]) is 2%; in test [1] (setting [8]), 98% (active); in test [1] (at 50.0 µM) it was 99% (active); in test [2] (setting [7]), -4%; in test [2] (setting [8]), 98% (active); in test [2] (at 50.0 µM) it was 99% (active). For the same compound, the growth inhibition in test [3] (setting [7]) is -4%; in test [3] (setting [8]), 98% (active); in test [3] (at 50.0 µM), 99.2% (active); in test [4] (setting [7]), -4%; in test [4] (setting [8]), 97% (active); in test [4] (at 50.0 µM) it was 98.7% (active). The growth inhibition in test [5] (setting [7]) was 9%; in test [5] (setting [8]) it was 97% (active); in test [5] (at 50.0 µM), 98.7% (active); in test [6] (setting [7]) it was 7%; in test [6] (setting [8]), 97% (active); in test [6] (at 50.0 µM), 97.5% (active).
`Cc1ccc(NP(=O)(Oc2ccccc2)N(CCCl)CCCl)cc1` (stereo not given): the growth inhibition in test [1] (setting [7]) is 11%; in test [1] (setting [8]), 10%; in test [1] (at 50.0 µM), 74% (active); in test [2] (setting [7]) it was -8%; in test [2] (setting [8]), 10%; in test [2] (at 50.0 µM), 23.9%. Also, the growth inhibition was 8% in test [3] (setting [7]); 20% in test [3] (setting [8]); 73.5% (active) in test [3] (at 50.0 µM); 30% in test [4] (setting [7]); 61% in test [4] (setting [8]); 56.5% in test [4] (at 50.0 µM). Also, the growth inhibition in test [5] (setting [7]) is 14%; in test [5] (setting [8]), 32%; in test [5] (at 50.0 µM), 62%; in test [6] (setting [7]) it was -10%; in test [6] (setting [8]) it was -5%; in test [6] (at 50.0 µM) it was 54.6%.
With `COc1ccc2c(c1O)-c1cccc3c1[C@@H](C2)N(CCCl)CC3`, the growth inhibition in test [1] (setting [7]) is 30%; in test [1] (setting [8]), 90% (active); in test [1] (at 50.0 µM), 67.6%; in test [2] (setting [7]) it was 15%; in test [2] (setting [8]), 99% (active); in test [2] (at 50.0 µM), 70.8% (active). The growth inhibition in test [3] (setting [7]) is 28%; in test [3] (setting [8]), 95% (active); in test [3] (at 50.0 µM), 57.6%; in test [4] (setting [7]), 13%; in test [4] (setting [8]), 66%; in test [4] (at 50.0 µM) it was 35.4%. Further, the growth inhibition is 19% in test [5] (setting [7]); 98% (active) in test [5] (setting [8]); 44.4% in test [5] (at 50.0 µM); 52% in test [6] (setting [7]); 98% (active) in test [6] (setting [8]); 86.6% (active) in test [6] (at 50.0 µM).
As for `CC(=O)O.[Au].c1ccc([PH+](c2ccccc2)c2ccccc2)cc1`, the growth inhibition is 99% (active) in test [1] (setting [7]); 98% (active) in test [1] (setting [8]); 98.2% (active) in test [1] (at 50.0 µM); 98% (active) in test [2] (setting [7]); 98% (active) in test [2] (setting [8]); 98.2% (active) in test [2] (at 50.0 µM). Also, the growth inhibition is 99% (active) in test [3] (setting [7]); 55% in test [3] (setting [8]); 98% (active) in test [3] (at 50.0 µM); 99% (active) in test [4] (setting [7]); 96% (active) in test [4] (setting [8]); 98% (active) in test [4] (at 50.0 µM). The growth inhibition in test [5] (setting [7]) is 100% (active); in test [5] (setting [8]) it was 98% (active); in test [5] (at 50.0 µM) it was 98.2% (active); in test [6] (setting [7]), 99% (active); in test [6] (setting [8]) it was 97% (active); in test [6] (at 50.0 µM), 97.6% (active).

Values taken from PubChem BioAssay (NCI).
